# A selection: hits, their analogues and other compounds. The true share with any hit is near 2.3%.
# Abeta rescue = A-beta toxicity reversal in yeast. yeast expressing A-beta42, growth rescue, OD600, 48 h; response scale: 0% DMSO, 100% iron-clioquinol control. Potency, µM (doses to about 46.1 µM), usual class: activators. AID 1347071. actives 0.063% (n = 410,000); also: potency is read from the fitted curve at half-maximal effect; nearly all actives have a fitted effect of over 55% in size
#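 Yeast A-beta toxicity model in growth medium with pinned compounds, 48 h at 30 C; growth read as absorbance at 600 nm. Normalized to FeCl3/clioquinol equimolar mix (positive) and DMSO (negative).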
# MmCpn inh = blocks the Methanococcus maripaludis chaperonin Mm-Cpn. purified Mm-Cpn ATPase, ADP Transcreener TR-FRET. Potency, µM (top dose mostly 76.9 µM), inactives show top-dose activity, negative = inhibition, most hits filed as inhibitors. actives 0.031% (n = 330,000). AID 504842; also: potency is read from the fitted curve at half-maximal effect; % is scaled to controls: 0 for no effect and ±100 for the full control effect; nearly all actives have a fitted effect of over 80% in size
#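 ATPase turnover read by TR-FRET ADP competition (Eu cryptate antibody/ADP-d2, 665/590 nm): 10uM ATP final, 25nM Mm-CPN final, 30 min 37degC after 10-min compound preincubation, pH 7.4 Tris/KCl/MgCl2/DTT buffer.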
# aSyn yeast inh = rescues yeast growth from alpha-synuclein toxicity | AID 652106 | actives 0.14% (n = 370,000) | Potency, µM (top dose mostly 46.1 µM), for the others: top-dose growth rescue (activation), most hits filed as activators | Yeast expressing alpha-synuclein, growth rescue, BacTiter-Glo, 24 h; also: potency is read from the fitted curve at half-maximal effect; % of control where 0% means no effect; nearly all actives have a fitted effect of over 65% in size
#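 Readout is rescue of growth in alpha-synuclein-expressing yeast, so inhibitors of toxicity appear as activators. Growth after 24 hr at 30 deg C in galactose medium is quantified by luminescence.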
# FUS yeast rescue = FUS proteinopathy suppression in yeast. S. cerevisiae FUS-expressing, growth rescue, OD600, 24 h. Potency, µM (titrated, usually from 76.6 µM), usual class: activators. actives 0.24% (n = 390,000). AID 1347120;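 also: potency is read from the fitted curve at half-maximal effect; plate controls were DMSO vehicle for no effect and reference control for full effect; nearly all actives have a fitted effect of over 55% in size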
#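 Cultures pregrown in 2.5% raffinose medium are shifted to minimal medium containing 2% galactose to express toxic FUS. Compounds are tested at several concentrations. After 24hr at 30C, growth is quantified at 600 nm absorbance.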
# CCT chaperon mod = cytosolic chaperonin activity modulation | activity change, % (no concentration beside the values), hits read low | AID 651819 | actives 0.3% (n = 360,000) | purified chaperonin ATPase assay, HTRF ADP detection, 30 min; in the data active = activity change below about -30%; also: % is scaled to controls: 0 for no effect and ±100 for the full control effect
#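 ATPase activity: ADP formed was measured by HTRF Transcreener (665/615 nm ratio) after 30 min at 37 deg C with 10 uM ATP. Compounds screened at one 76 uM concentration against 40 or 20 nM TRiC in Tris pH 7.4/KCl/MgCl2/DTT buffer.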
# TDP-43 yeast inh = rescues yeast growth from TDP-43 toxicity | TDP-43 expressing yeast growth rescue, BacTiter-Glo, 24 h | Potency, µM (doses to about 46.1 µM), without a hit: top-dose growth rescue (activation), usual class: activators | actives 1.8% (n = 410,000); also: potency is read from the fitted curve at half-maximal effect; % of control where 0% means no effect; nearly all actives have a fitted effect of over 50% in size
#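 Galactose-induced TDP-43 yeast, OD600=0.02, compound pinned; 24 hr, 30 deg C; BacTiter-Glo luminescence for growth. Inhibitors of TDP-43 toxicity read as activators.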
# * = called active by the depositor; i = inactive; ? = inconclusive; . = not tested or not shown; [ ] = dose if it differs, or a comment. Unless noted, calls follow the shape of the dose curve; as a rule, active = well fitted curve in the direction sought with a large enough effect; inconclusive = small, poorly fitted or top-dose-only effect, or another doubt; inactive = no such curve, though single readings can be large; an effect the other way counts as inactive or inconclusive.
SMILES,Abeta rescue,MmCpn inh,aSyn yeast inh,FUS yeast rescue,CCT chaperon mod,TDP-43 yeast inh
CC(C)(C)c1ccc(C(=O)C[n+]2ccccc2Cl)cc1,.,.,16%,.,.,.
CCn1nc(C)c2c(-c3ccccc3)cc(=O)n(C(C)C(=O)NCc3ccccc3OC)c21 (stereo not given),i,.,.,?,.,10µM*
COc1cc(OC)cc(-c2nnc(SCc3cccnc3)o2)c1,i,-2%,-2%,i,-2,?
CC(=O)Nc1sc2c(c1-c1nc3ccccc3s1)CCCNC2,.,.,.,i,.,.
CCOc1ccccc1NC(=O)N1CCN(S(=O)(=O)c2ccc3c(ccn3C)c2)CC1,i,.,.,?,.,15%
Cc1ccc(N2CCN(C(=O)c3c(C)oc4ncnc(N5CCCCC5)c34)CC2)c(C)c1,i,.,.,?,.,?
O=C(c1ccc(COc2ccc(Cl)cc2Cl)o1)N1CCCC1,i,-1%,4%,.,-2,13µM*
CN(C)c1cccc(-c2ccnc(N3CCC(C(N)=O)CC3)n2)c1,.,.,.,i,.,.
CCCN(CCC)CCNC(=O)c1cc(Sc2ccc(Cl)cc2)nc2ccccc12,i,.,.,i,.,10%
CN(CC(=O)Nc1ccc(F)c(F)c1F)C(=O)/C=C/c1ccco1,i,1%,0%,i,-1,-2%
CCOC(=O)c1ccc(NC(=O)c2cn(-c3ccccc3)nc2-c2ccc(OC)c(OC)c2)cc1,i,.,.,25µM*,.,?
c1ccc(Sc2ncnc3ccccc23)cc1,i,-9%,9%,i,1,13µM*
COc1ccc(Nc2ncnc3scc(-c4ccc(OC)cc4)c23)cc1,i,-20%,1%,.,0,22µM*
O=C(c1cccc(F)c1)N1CCN(c2cccc(C(F)(F)F)c2)CC1,i,-2%,12%,i,2,14µM*
CC[C@H](CCC(=O)N(c1ccccc1)c1ccccc1)C1CC1,.,.,.,i,.,.
C=CC[C@H](CC(=O)N[C@H](CO)Cc1ccccc1)C(=O)N[C@H](COC(=O)[C@@H](CC=C)CC(=O)OC(C)(C)C)Cc1c[nH]c2ccccc12,i,0%,-4%,18µM*,-4,-11%
Cc1noc(NS(=O)(=O)c2ccc(N/C=C/C(=O)c3cccnc3)cc2)c1C,i,2%,20µM*,i,-2,-1%
Cc1cc2ncn(-c3nnnn3-c3ccccc3)c2cc1C,i,2%,1%,i,-1,18µM*
O=C(NC1CCCCN(Cc2cccc(Cl)c2)C1=O)c1ccccc1 (stereo not given),.,.,.,i,.,.
O=C(NCc1cccc(Cl)c1)c1ccc(-n2ccnc2)c2ccoc12,i,.,19%,i,-1,-2%
CCOc1ccc(-n2c(SCC(=O)c3ccc4ccccc4c3)nnc2-c2ccco2)cc1,.,.,.,i,.,.
CN(Cc1ccccc1)c1nc(-c2cccc([N+](=O)[O-])c2)nc2ccccc12,i,4%,-11%,i,-2,14µM*
C=CCNC(=O)CN(C(=O)Cc1cccc(OC(F)(F)F)c1)c1cccc(Br)c1,.,.,.,i,.,.
CCN(CC)CCNC(=O)c1ccc(NC(=O)c2cccc(S(=O)(=O)N(C)C3CCCCC3)c2)cc1,i,.,-4%,i,-3,10%
COc1ccc(CCn2c(=S)[nH]c(=O)c3nccnc32)cc1OC,.,.,-1%,.,.,.
SMILES,Abeta rescue,MmCpn inh,aSyn yeast inh,FUS yeast rescue,CCT chaperon mod,TDP-43 yeast inh
O=C(CSc1nnc(-c2ccc(Cl)cc2)n1-c1ccccc1)Nc1ccc2c(c1)OCCO2,.,.,.,i,.,.
COc1ccc(C(CNC(=O)c2cccc(S(=O)(=O)Nc3ccccc3OC)c2)N2CCCC2)cc1 (stereo not given),i,0%,-3%,i,-51*,14%
Cc1ccc(-c2cc(N)n[nH]2)cc1,i,0%,-7%,28µM*,2,-17%
CCC(=O)OCCCN1CCC2(CCC(c3ccccc3)CC2)C1=O (stereo not given),.,.,.,i,.,.
COc1ccc(C(O)c2nc(-c3cccc(O)c3)cs2)cc1 (stereo not given),?,.,?,i,0,20µM*
CCN(CC(=O)NC(C)(C)C)C(=O)COc1c(Cl)cc(Cl)c2ccc(C)nc12,?,-2%,10%,i,2,28µM*
Cc1ccc(-n2c(C)cc(C(=O)CSc3nnnn3C)c2C)cc1,i,-5%,0%,i,1,32µM*
COc1ccc(NC(=O)N(C)C[C@H]2Oc3c(NC(=O)c4nc5ccccc5s4)cccc3C(=O)N([C@@H](C)CO)C[C@H]2C)cc1,i,-1%,-7%,16µM*,0,14%
CC(C)c1nn2c(=O)cc(COC(=O)c3ccccc3NC(=O)C3CCCCC3)nc2s1,i,.,.,i,.,14%
CCCCNC(=O)OC1CCC12CCC(c1ccccc1)CC2 (stereo not given),.,.,.,i,.,.
O=C(c1c[nH]c(C(=O)C(Cl)(Cl)Cl)c1)c1ccccc1F,i,1%,-3%,i,-3,10µM*
CCCC[C@H]1C2CC(OC(=O)NCc3ccc(Cl)cc3)C(C2)[C@H]2CCCCN21 (stereo not given in full),.,.,.,i,.,.
COc1ccccc1-c1sc2cc3c(cc2c1-c1ccc2c(c1)OCO2)OCO3,i,18µM*,-18%,i,0,5%
O=C(NC1CCCCC1)c1ccc2c(c1)N(Cc1cccc(Cl)c1)C(=O)c1ccccc1S2=O (stereo not given),i,.,.,i,.,-2%
CCCCc1ccc(C(=O)COC(=O)c2ccc3nc(C)c(C)nc3c2)cc1,.,.,1%,.,.,.
Cc1ccc2c(C)c(C(=O)N3CCC(O)(c4ccccc4)CC3)oc2c1C,i,-1%,10%,i,2,22µM*
CSc1nnc(Nc2ccccc2C)s1,i,0%,3%,i,-3,11µM*
CCC(=O)c1ccc(OCc2ccc(C(=O)OC)cc2)c(OC)c1,i,0%,-12%,i,-2,20%
O=C(COc1cc(F)ccc1[N+](=O)[O-])NCCCc1ccccc1,i,-1%,13%,i,-1,13µM*
CNc1ccc(C=O)cc1Cl,.,.,-3%,.,.,.
COc1ccc([C@H]2CC(=O)C=C(c3cccc(Br)c3)C2)cc1,i,0%,?,i,-4,22µM*
CCCCCCOc1ccc(NC(=O)CC2C(=O)N(CC)C(=S)N2Cc2ccco2)cc1 (stereo not given),i,1%,14µM*,.,2,?
Cc1cc(-c2ccc(C)c(S(=O)(=O)NCc3ccc(Br)cc3)c2)on1,i,-2%,14%,i,-1,18µM*

# Assay outcomes as filed in PubChem.
